High-throughput results: PubChem BioAssay, National Center for Advancing Translational Sciences (NCATS)
This is a sample that favours compounds with a hit; in the whole collection about 5.7% have one here.
PI4K2A block: blocks human PI4K2A kinase activity; AID 1346378; activity change, negative = inhibition, % at 76.9 µM; Q9BTU6; purified PI4K2A, ADP-Glo luminescence, 1 h; stronger effect = lower value; actives 0.13% (n = 420,000); in the data active = activity change below about -50%; inconclusive = mostly about -30% to -49%;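 note: -100% = wells without enzyme as full effect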
Target sequence (Q9BTU6 whole entry, looked up): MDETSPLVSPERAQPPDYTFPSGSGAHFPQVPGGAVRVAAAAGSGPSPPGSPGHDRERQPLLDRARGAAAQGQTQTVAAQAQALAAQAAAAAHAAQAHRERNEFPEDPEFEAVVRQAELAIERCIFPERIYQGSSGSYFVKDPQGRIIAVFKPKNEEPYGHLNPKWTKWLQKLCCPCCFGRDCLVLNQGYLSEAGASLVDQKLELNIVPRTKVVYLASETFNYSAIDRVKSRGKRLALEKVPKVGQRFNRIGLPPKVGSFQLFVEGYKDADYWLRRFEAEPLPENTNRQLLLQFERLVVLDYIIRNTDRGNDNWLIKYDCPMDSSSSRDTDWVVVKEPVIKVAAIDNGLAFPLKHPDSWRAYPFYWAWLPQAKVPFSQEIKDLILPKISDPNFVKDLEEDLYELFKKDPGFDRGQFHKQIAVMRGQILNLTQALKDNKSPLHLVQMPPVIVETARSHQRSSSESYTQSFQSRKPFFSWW
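ADP-Glo luminescence measured ADP generated by PI4K2A enzyme (4 ug/mL before mixing) with 1.2 mM PI substrate (pre-mix) and 300 microM ATP (pre-mix). Tris pH7.5 buffer with MgCl2, Triton X-100; 1 h reaction at ambient temperature.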
KB-3-1 tox: KB-3-1 parental cell cytotoxicity. AID 1347075. actives 1.4% (n = 400,000). KB-3-1 viability, CellTiter-Glo ATP luminescence, 72 h. Potency, µM (titrated, usually from 46.1 µM), most hits filed as cytotoxic; note: potency is the fitted concentration of half-maximal effect; nearly all actives have a fitted effect of over 60% in size
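KB-3-1 parental drug-naive adenocarcinoma cells in DMEM/10% FBS, incubated 72 h at 37 C with pin-transferred compounds across a concentration series. Viability by CellTiter-Glo luminescence; concentration-response curves fitted after normalization.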
Nrf2 block: Nrf2 pathway inhibition; A549 ARE-Fluc reporter, luciferase luminescence, 18-24 h; Potency, µM (doses to about 46 µM), inactives show at the top dose activity change, negative = inhibition, most hits filed as inhibitors; actives 2.1% (n = 360,000); AID 504444; note: potency is the fitted concentration of half-maximal effect; nearly all actives have a fitted effect of over 60% in size
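A549 ARE_Fluc cells (5000/well, 5% FBS OPTI-MEM) pre-incubated 2 h, then treated with compounds 18-24 h at 37C/5% CO2 in concentration-response. CellTiter-Fluor viability read first; BugLite luciferase luminescence after 15 min at room temperature gives Nrf2 activity.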
KB-V1 MDR tox: kills drug-selected multidrug resistant KB-V1 cells. Potency, µM (top dose mostly 46.1 µM), usual class: cytotoxic. actives 3.4% (n = 400,000). AID 1347076. KB-V1 MDR cells viability, CellTiter-Glo, 72 h; note: potency is the fitted concentration of half-maximal effect; nearly all actives have a fitted effect of over 60% in size
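KB-V1 MDR subline cells in DMEM (phenol-red free, 10% FBS) exposed to compounds in qHTS concentration series for 72 h at 37 degrees C. Viability read by CellTiter-Glo luminescence; concentration-effect curves fitted after normalization and correction.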
Giardia kill: Giardia lamblia killing; activity change, % at 7.66 µM, hits read low; Giardia lamblia trophozoite viability; AID 540267; actives 0.15% (n = 340,000); in the data active = activity change below about -80%; inconclusive = between about -30% and that limit;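 note: parasites exposed to compound for two days anaerobically before the ATP read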
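Trophozoites 100 cells/well + cpd; 48 hrs, 37 deg C, anaerobic. ATPLite 1-Step added, 15-30 min RT, luminescence read (ATP-based viability).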
A549 tox: counter-screen for Nrf2 inhibitors: cytotoxicity in A549 cells; A549 ARE-Fluc cells, CellTiter-Fluor viability, 18-24 h; Potency, µM (top dose mostly 46 µM), for inactives: at the top dose activity change, negative = cytotoxicity, usual class: inhibitors; actives 0.16% (n = 390,000); note: potency is the fitted concentration of half-maximal effect
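Cytotoxicity counterscreen: CellTiter-Fluor fluorescence was measured in A549 ARE_Fluc cells after 18-24 h of compound exposure in a concentration series. The subsequent BugLite luminescent read reports ARE-luciferase activity.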
* marks the source's active call; other numbers are inactive results; i = inactive; ? = inconclusive; nt = no result given. Unless noted, calls come from the whole dose curve; as a rule, active = well fitted curve in the direction sought with a large enough effect; inconclusive = small, poorly fitted or top-dose-only effect, or another doubt; inactive = no such curve, though single readings can be large; an effect the other way counts as inactive or inconclusive. Unless noted, % is set by controls: 0 for no effect and ±100 for the full control effect.

SMILES | PI4K2A block | KB-3-1 tox | Nrf2 block | KB-V1 MDR tox | Giardia kill | A549 tox
CCOc1c(Cl)cc(C(=O)Nc2ccccc2-c2ccccc2)cc1Cl | 7 | ? | 6% | 21µM* | 4 | 12%
CCc1nc2ccc(C(=O)NC(C)(C)C)cn2c1N(CC)Cc1cccc(Br)c1 | 2 | ? | nt | 21µM* | nt | nt
Cc1cnc(NC(=O)c2cccc(S(=O)(=O)N3CC(C)OC(C)C3)c2)s1 (stereo not drawn) | -2 | ? | -20% | 16µM* | -24 | -3%
O=c1[nH]c(C2CCN(S(=O)(=O)c3ccc(C(F)(F)F)cc3)CC2)nc2c1nnn2Cc1cccc(F)c1 | 12 | ? | ? | i | -13 | -15%
CC(=O)c1sc(-c2ccc(F)cc2)cc1NS(=O)(=O)c1ccc(C)cc1 | -1 | i | 1% | ? | -9 | -12%
Cc1ccc(C)c(NC(=O)CSc2nnc3n2CCCCC3)c1 | -4 | i | ? | i | 1 | 4%
C=C(C)c1cccc(C(C)(C)NC(=O)Nc2ccc(C(C)=O)cc2)c1 | 4 | i | -5% | 18µM* | -9 | 2%
Oc1ccccc1CNc1cnc2ccccc2c1 | 8 | i | ? | i | 3 | -13%
CCOC(=O)Cc1ccc(NC(=O)c2ccc(C(C)(C)C)cc2)cc1 | -3 | ? | 2.6µM* | ? | ? | ?
Cc1cccc(OCC(=O)Nc2cc(-c3nc4cc(Cl)ccc4o3)ccc2C)c1 | nt | i | nt | i | nt | nt
Cc1cc(NC(=O)C2CCCN(S(=O)(=O)c3cn(C)cn3)C2)ccc1Br (stereo not drawn) | 6 | nt | nt | nt | nt | -2%
CCN(CC)C(=O)CSc1nnc(-n2nc(C)cc2C)c2ccccc12 | 1 | i | -19% | 13µM* | -9 | -6%
CC(C)CCNC(=O)C(=O)Nc1ccc2c(c1)N(S(=O)(=O)c1cccs1)CCC2 | 1 | 5.8µM* | 7% | ? | 24 | -10%
COc1ccc(-c2cc3nc4n(c(=O)c3s2)CCC4)cc1 | -12 | i | ? | i | ? | 2%
CC(NC(=O)Cn1ncc(Cl)c(Cl)c1=O)C12CC3CC(CC(C3)C1)C2 (stereo not drawn) | 4 | 6.5µM* | 1% | ? | -14 | 0%
COc1ccc(Cc2nc(C(=O)Nc3ccccc3)cs2)cc1 | -2 | i | -28% | i | 1 | 2%
COc1cccc(C2C(=O)N(C3CCCCC3)CC(=O)N2Cc2ccc(Cl)cc2)c1 (stereo not drawn) | 0 | nt | nt | nt | nt | ?
COc1cc(C2C3=C(COC3=O)OC(C)(C)Oc3cc4c(cc32)OCO4)cc(OC)c1OC (stereo not drawn) | -1 | 0.73µM* | ? | 3.7µM* | -3 | ?
c1c2c(cc3sc(N4CCCCC4)nc13)OCO2 | ? | 9.2µM* | ? | ? | -7 | 0%
CCOc1ccc(N(CC(=O)NCc2ccc(F)cc2)C(=O)c2ccco2)cc1 | -1 | i | 0% | 16µM* | -2 | 10%
CC(Oc1ccc(Cl)cc1Cl)C(=O)Nc1ccncc1 (stereo not drawn) | 4 | i | ? | 9.2µM* | -19 | -20%
CCCC(=O)N1CCC[C@]2(CC[C@H](CCC#N)O2)C1 | 2 | nt | nt | nt | nt | nt
CC1=C(C(=O)Nc2ccc(Cl)cc2)C(C(C)C)n2nc(SCc3ccc(Cl)cc3)nc2N1 (stereo not drawn) | -3 | i | 1% | i | nt | 3%
Cc1c(C(C)C)c(=O)n(-c2ccc(S(=O)(=O)NC(C)C)cc2)n1C | -6 | i | 18µM* | ? | 1 | -17%
CCOc1ccc2nc(NC(=O)c3nc(SCc4ccccc4F)ncc3Cl)sc2c1 | 1 | i | -6% | i | nt | -3%
COc1ccc(C2=NOC(C(=O)Nc3ccc(C(C)=O)cc3)C2)cc1OC (stereo not drawn) | 0 | i | 1% | 15µM* | -11 | -7%
FC(F)(F)c1ccncc1-c1nnnn1-c1ccc(Cl)cc1 | -1 | i | -4% | i | -5 | 0%
CCc1cccc(CC)c1NC(=O)COC(=O)CC1c2ccccc2CCN1S(=O)(=O)c1ccc(F)cc1 (stereo not drawn) | -1 | i | -6% | 18µM* | -3 | 10%
Cc1cccn2c(=O)cc(CSc3nnc(NC(=O)COc4ccc(F)cc4)s3)nc12 | -2 | nt | nt | nt | nt | -6%
